Reference: PubChem BioAssay (NCI)
This is part of a sample that, as a whole, favours compounds with a hit. Of some 83,000 tested, about 20% had one in any assay.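 Values shown are percent growth following 48 h exposure of cells in 96-well plates to a single concentration of compound; below 10 was considered active.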 Unmarked numbers belong to inactive results. Activity calls are given as the source filed them.

What was measured:
Assay in all cases: NCI-60 one-dose screen, 48 h (100 = growth as untreated, 0 = no growth, -100 = all killed)
Details in all cases: 10 µM unless noted
[1] = tested on: NCI-H23 lung
[2] = tested on: NCI-H226 lung
[3] = tested on: NCI-H322M lung
[4] = tested on: HOP-62 NSCLC
[5] = tested on: NCI-H460 lung
[6] = tested on: HOP-92 NSCLC
[7] = tested on: NCI-H522 lung
[8] = tested on: A549/ATCC NSCLC
[9] = tested on: 786-0 renal
[10] = tested on: COLO 205 colon
[11] = tested on: DU-145 prostate
[12] = tested on: K-562 leukemia
[13] = tested on: MALME-3M melanoma
[14] = tested on: MDA-MB-231 breast
[15] = tested on: RXF 393 renal
[16] = tested on: SF-268 CNS
[17] = tested on: SF-295 CNS
[18] = tested on: SF-539 CNS
[19] = tested on: UACC-257 melanoma
[20] = tested on: M14 melanoma

Compound	growth [1]	growth [2]	growth [3]	growth [4]	growth [5]	growth [6]	growth [7]	growth [8]	growth [9]	growth [10]	growth [11]	growth [12]	growth [13]	growth [14]	growth [15]	growth [16]	growth [17]	growth [18]	growth [19]	growth [20]
CC1(C)CC[C@]23CC[C@]4(C)[C@H](CC[C@@H]5[C@@]6(C)C/C(=C/c7cccnc7)C(=O)C(C)(C)[C@@H]6CC[C@]54C)[C@H]2[C@H]1OC3=O	46.7% [100 µM]	24.6% [100 µM]	65.2% [100 µM]	25.2% [100 µM]	23.2% [100 µM]	24.8% [100 µM]	30.5% [100 µM]	44.8% [100 µM]	45.5% [100 µM]	23.1% [100 µM]	56.9% [100 µM]	33% [100 µM]	31.2% [100 µM]	35.8% [100 µM]	38.8% [100 µM]	66.3% [100 µM]	46.7% [100 µM]	63.2% [100 µM]	31.9% [100 µM]	52.1% [100 µM]
COc1ccc(/C=C2\N=C(Nc3ccccc3)N(NC(=O)c3ccccn3)C2=O)cc1	101%	98.1%	106%	107%	99.7%	95.8%	90%	99.1%	96.4%	115%	109%	81.1%	105%	94.6%	95.8%	101%	98.2%	98.3%	108%	101%
CC1Cc2c(Cl)ncnc2N(C)c2ccccc21 (stereo not given)	18.6%	1.16% (active)	26.8%	22.8%	21.2%	26%	57.7%	16.6%	4.7% (active)	-81.1% (active)	65.6%	37.6%	0.822% (active)	-33.8% (active)	13.6%	24.4%	19.9%	33%	11.5%	14.7%
O=S(=O)(/N=c1/n(-c2ccccc2)nc2n1CCN2C1=NCCN1)c1ccc(-c2ccccc2)cc1	101%	101%	104%	99.1%	94.8%	82.3%	106%	90.1%	89%	109%	108%	88.6%	112%	86.2%	87.9%	91.7%	97.7%	93.1%	103%	106%
NC(=O)c1c(NC(=O)COC(=O)Cc2ccccc2F)sc2c1CCC2	99.2%	94.4%	126%	115%	100%	89.3%	85.5%	103%	97.6%	101%	104%	139%	109%	101%	109%	99.6%	129%	94.9%	4.15% (active)	105%
CCOC(=O)C(C(C)=O)c1nc2sc3cc(Cl)c(Cl)cc3n2c(=O)c1C#N (stereo not given)	94.7%	95.3%	114%	109%	92.7%	76.8%	62.9%	108%	114%	108%	109%	92%	95.5%	87.2%	179%	103%	103%	86.2%	118%	104%
Cc1ccc(-c2cc(-c3ccc(C)cc3)nc(NCCNc3ccnc4cc(Cl)ccc34)n2)cc1	-12% (active)	-59.2% (active)	14.9%	-7.66% (active)	-68.8% (active)	-33.9% (active)	-63.6% (active)	-56.5% (active)	-91.4% (active)	-85.8% (active)	-26.4% (active)	-14.4% (active)	-81.4% (active)	-89.1% (active)	-70.4% (active)	-21.9% (active)	-76.3% (active)	-80.6% (active)	-60.9% (active)	-88.8% (active)
CC/C=C(\C)C(CCC)(CN=O)C(=O)OCC (stereo not given)	99.7%	109%	107%	93%	114%	102%	92.8%	85.8%	104%	104%	111%	114%	105%	94.8%	123%	105%	112%	98.9%	85.8%	99.3%
CCCc1cc2cc(-n3nc(C)c4c3CC(C)(C)CC4=O)cc(NC3CCSCC3)c2c(=O)[nH]1	36.8%	90.2%	63.4%	45.9%	66.5%	93.2%	47.7%	49.1%	66.8%	41.9%	42.9%	19%	64.6%	55.6%	33.7%	81.2%	62.2%	75.4%	84.6%	56.6%
Cc1ccc(-n2nc3n(/c2=N\C(=O)NS(=O)(=O)c2ccc(C)cc2)CCN3C2=NCCN2)cc1	106%	95.3%	105%	93.4%	106%	104%	88.6%	95.4%	99.4%	115%	108%	109%	106%	99.7%	123%	103%	102%	95.1%	98.1%	101%
C=C(CC(=O)OC)C(C)=O	105%	104%	119%	98.7%	111%	112%	101%	114%	106%	116%	107%	106%	128%	94.8%	112%	106%	106%	120%	118%	119%
COc1ccc(C(=O)CSc2nnc(-c3cc(-c4ccccc4)nc4ccccc34)o2)cc1	109%	106%	99.7%	97.5%	106%	113%	102%	98%	106%	122%	110%	103%	96.7%	98.7%	122%	100%	102%	106%	105%	105%
CCOC(=O)c1c[nH]c2cc(OCC3CC3)c(OCC3CC3)cc2c1=O	110%	106%	100%	109%	103%	116%	95.5%	109%	120%	113%	102%	121%	106%	119%	114%	109%	103%	105%	115%	115%
COc1cc(Cl)cc(-c2nn(C(=O)NS(=O)(=O)c3ccccc3)cc2-c2ccncc2)c1	90.4%	69.3%	96%	68.6%	107%	47.7%	82.5%	78.5%	70.9%	69.7%	82.5%	86.3%	96.4%	62.6%	79.2%	81.1%	97.9%	48.2%	110%	86.4%
CCCCOC(=O)c1cccc([N+](=O)[O-])c1	101%	104%	106%	109%	107%	99.8%	92.7%	107%	112%	115%	117%	144%	117%	121%	111%	110%	101%	105%	93.6%	105%
